# Assay results published in the supplement of paper PMC4466140.
# B1: unnamed (peptide)
# chain: RSKRLFPVRPMATAH
# Molecular target: AgAbp1
# Experiment: SPOT peptide array binding signal intensity (averaged, normalized) (arbitrary units (background-subtracted, floor 0; scale differs between SH3 domains)); higher = stronger binding of the SH3 domain to the peptide
# Protocol: (§1)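 GST-tagged SH3 domains from S. cerevisiae (Sc), A. gossypii (Ag), C. albicans (Ca) and S. pombe (Sp) were incubated at 10 ug/ml overnight at 4 C on cellulose SPOT membranes carrying 292 synthetic 15-mer peptides mined from the S. cerevisiae proteome (cysteines replaced by serines). Binding was detected with anti-GST antibody, HRP secondary and chemiluminescence, quantified with Genespotter, and reported as normalized spot intensities averaged over biological replicates.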
row,Binder,SPOT peptide array binding signal intensity
1,B1,39.5

# Molecular target: AgBbc1
# Experiment: as above
# Protocol: as §1
row,Binder,SPOT peptide array binding signal intensity
1,B1,36.2

# Molecular target: AgBem1-D1
# Experiment: as above
# Protocol: as §1
row,Binder,SPOT peptide array binding signal intensity
1,B1,89

# Molecular target: AgBzz1-D1
# Experiment: as above
# Protocol: as §1
row,Binder,SPOT peptide array binding signal intensity
1,B1,13

# Molecular target: AgBzz1-D2
# Experiment: as above
# Protocol: as §1
row,Binder,SPOT peptide array binding signal intensity
1,B1,11.5

# Molecular target: AgCyk3
# Experiment: as above
# Protocol: as §1
row,Binder,SPOT peptide array binding signal intensity
1,B1,3

# Molecular target: AgFus1
# Experiment: as above
# Protocol: as §1
row,Binder,SPOT peptide array binding signal intensity
1,B1,190

# Molecular target: AgHof1
# Experiment: as above
# Protocol: as §1
row,Binder,SPOT peptide array binding signal intensity
1,B1,3.5

# Molecular target: AgHse1
# Experiment: as above
# Protocol: as §1
row,Binder,SPOT peptide array binding signal intensity
1,B1,632

# Molecular target: AgLsb1
# Experiment: as above
# Protocol: as §1
row,Binder,SPOT peptide array binding signal intensity
1,B1,3

# Molecular target: AgLsb4
# Experiment: as above
# Protocol: as §1
row,Binder,SPOT peptide array binding signal intensity
1,B1,51

# Molecular target: AgMyo5
# Experiment: as above
# Protocol: as §1
row,Binder,SPOT peptide array binding signal intensity
1,B1,0.5

# Molecular target: AgNbp2
# Experiment: as above
# Protocol: as §1
row,Binder,SPOT peptide array binding signal intensity
1,B1,218

# Molecular target: AgRvs167
# Experiment: as above
# Protocol: as §1
row,Binder,SPOT peptide array binding signal intensity
1,B1,4.33

# Molecular target: AgSho1
# Experiment: as above
# Protocol: as §1
row,Binder,SPOT peptide array binding signal intensity
1,B1,79

# Molecular target: AgSla1-D1-D2
# Experiment: as above
# Protocol: as §1
row,Binder,SPOT peptide array binding signal intensity
1,B1,469

# Molecular target: AgSla1-D3
# Experiment: as above
# Protocol: as §1
row,Binder,SPOT peptide array binding signal intensity
1,B1,10.2

# Molecular target: CaAbp1-D1
# Experiment: as above
# Protocol: as §1
row,Binder,SPOT peptide array binding signal intensity
1,B1,451

# Molecular target: CaAbp1-D2
# Experiment: as above
# Protocol: as §1
row,Binder,SPOT peptide array binding signal intensity
1,B1,414

# Molecular target: CaBbc1
# Experiment: as above
# Protocol: as §1
row,Binder,SPOT peptide array binding signal intensity
1,B1,128

# Molecular target: CaBem1-D1
# Experiment: as above
# Protocol: as §1
row,Binder,SPOT peptide array binding signal intensity
1,B1,7

# Molecular target: CaBzz1-D1
# Experiment: as above
# Protocol: as §1
row,Binder,SPOT peptide array binding signal intensity
1,B1,53

# Molecular target: CaBzz1-D2
# Experiment: as above
# Protocol: as §1
row,Binder,SPOT peptide array binding signal intensity
1,B1,51.5

# Molecular target: CaCyk3
# Experiment: as above
# Protocol: as §1
row,Binder,SPOT peptide array binding signal intensity
1,B1,64.5

# Molecular target: CaFus1
# Experiment: as above
# Protocol: as §1
row,Binder,SPOT peptide array binding signal intensity
1,B1,402

# Molecular target: CaHof1
# Experiment: as above
# Protocol: as §1
row,Binder,SPOT peptide array binding signal intensity
1,B1,≤ 0

# Molecular target: CaHse1
# Experiment: as above
# Protocol: as §1
row,Binder,SPOT peptide array binding signal intensity
1,B1,14.2

# Molecular target: CaLsb1
# Experiment: as above
# Protocol: as §1
row,Binder,SPOT peptide array binding signal intensity
1,B1,0.5

# Molecular target: CaLsb4
# Experiment: as above
# Protocol: as §1
row,Binder,SPOT peptide array binding signal intensity
1,B1,502

# Molecular target: CaMyo5
# Experiment: as above
# Protocol: as §1
row,Binder,SPOT peptide array binding signal intensity
1,B1,≤ 0

# Molecular target: CaNbp2
# Experiment: as above
# Protocol: as §1
row,Binder,SPOT peptide array binding signal intensity
1,B1,366

# Molecular target: CaRvs167
# Experiment: as above
# Protocol: as §1
row,Binder,SPOT peptide array binding signal intensity
1,B1,27.8

# Molecular target: CaRvs167-3
# Experiment: as above
# Protocol: as §1
row,Binder,SPOT peptide array binding signal intensity
1,B1,93.5

# Molecular target: CaSho1
# Experiment: as above
# Protocol: as §1
row,Binder,SPOT peptide array binding signal intensity
1,B1,544

# Molecular target: CaSla1-D1-D2
# Experiment: as above
# Protocol: as §1
row,Binder,SPOT peptide array binding signal intensity
1,B1,95

# Molecular target: CaSla1-D3
# Experiment: as above
# Protocol: as §1
row,Binder,SPOT peptide array binding signal intensity
1,B1,22

# Molecular target: ScAbp1
# Experiment: as above
# Protocol: as §1
row,Binder,SPOT peptide array binding signal intensity
1,B1,4

# Molecular target: ScBbc1
# Experiment: as above
# Protocol: as §1
row,Binder,SPOT peptide array binding signal intensity
1,B1,10

# Molecular target: ScBem1-D1
# Experiment: as above
# Protocol: as §1
row,Binder,SPOT peptide array binding signal intensity
1,B1,5

# Molecular target: ScBzz1-D1
# Experiment: as above
# Protocol: as §1
row,Binder,SPOT peptide array binding signal intensity
1,B1,1.5

# Molecular target: ScBzz1-D2
# Experiment: as above
# Protocol: as §1
row,Binder,SPOT peptide array binding signal intensity
1,B1,2

# Molecular target: ScCyk3
# Experiment: as above
# Protocol: as §1
row,Binder,SPOT peptide array binding signal intensity
1,B1,216

# Molecular target: ScFus1
# Experiment: as above
# Protocol: as §1
row,Binder,SPOT peptide array binding signal intensity
1,B1,255

# Molecular target: ScHof1
# Experiment: as above
# Protocol: as §1
row,Binder,SPOT peptide array binding signal intensity
1,B1,1

# Molecular target: ScHse1
# Experiment: as above
# Protocol: as §1
row,Binder,SPOT peptide array binding signal intensity
1,B1,998

# Molecular target: ScLsb1
# Experiment: as above
# Protocol: as §1
row,Binder,SPOT peptide array binding signal intensity
1,B1,14.5

# Molecular target: ScLsb2
# Experiment: as above
# Protocol: as §1
row,Binder,SPOT peptide array binding signal intensity
1,B1,≤ 0

# Molecular target: ScLsb3
# Experiment: as above
# Protocol: as §1
row,Binder,SPOT peptide array binding signal intensity
1,B1,1050

# Molecular target: ScLsb4
# Experiment: as above
# Protocol: as §1
row,Binder,SPOT peptide array binding signal intensity
1,B1,32.5

# Molecular target: ScMyo3
# Experiment: as above
# Protocol: as §1
row,Binder,SPOT peptide array binding signal intensity
1,B1,5.5

# Molecular target: ScMyo5
# Experiment: as above
# Protocol: as §1
row,Binder,SPOT peptide array binding signal intensity
1,B1,3

# Molecular target: ScNbp2
# Experiment: as above
# Protocol: as §1
row,Binder,SPOT peptide array binding signal intensity
1,B1,384

# Molecular target: ScPex13
# Experiment: as above
# Protocol: as §1
row,Binder,SPOT peptide array binding signal intensity
1,B1,3.5

# Molecular target: ScRvs167
# Experiment: as above
# Protocol: as §1
row,Binder,SPOT peptide array binding signal intensity
1,B1,256

# Molecular target: ScSho1
# Experiment: as above
# Protocol: as §1
row,Binder,SPOT peptide array binding signal intensity
1,B1,661

# Molecular target: ScSla1-D1-D2
# Experiment: as above
# Protocol: as §1
row,Binder,SPOT peptide array binding signal intensity
1,B1,212

# Molecular target: ScSla1-D3
# Experiment: as above
# Protocol: as §1
row,Binder,SPOT peptide array binding signal intensity
1,B1,34

# Molecular target: SpAbp1-D1
# Experiment: as above
# Protocol: as §1
row,Binder,SPOT peptide array binding signal intensity
1,B1,118

# Molecular target: SpBbc1
# Experiment: as above
# Protocol: as §1
row,Binder,SPOT peptide array binding signal intensity
1,B1,≤ 0

# Molecular target: SpBzz1-D1
# Experiment: as above
# Protocol: as §1
row,Binder,SPOT peptide array binding signal intensity
1,B1,142

# Molecular target: SpBzz1-D2
# Experiment: as above
# Protocol: as §1
row,Binder,SPOT peptide array binding signal intensity
1,B1,0.5

# Molecular target: SpCyk3
# Experiment: as above
# Protocol: as §1
row,Binder,SPOT peptide array binding signal intensity
1,B1,5.5

# Molecular target: SpHof1
# Experiment: as above
# Protocol: as §1
row,Binder,SPOT peptide array binding signal intensity
1,B1,99.2

# Molecular target: SpHof1-2
# Experiment: as above
# Protocol: as §1
row,Binder,SPOT peptide array binding signal intensity
1,B1,5.5

# Molecular target: SpHof1-3
# Experiment: as above
# Protocol: as §1
row,Binder,SPOT peptide array binding signal intensity
1,B1,550

# Molecular target: SpHse1
# Experiment: as above
# Protocol: as §1
row,Binder,SPOT peptide array binding signal intensity
1,B1,350

# Molecular target: SpLsb1
# Experiment: as above
# Protocol: as §1
row,Binder,SPOT peptide array binding signal intensity
1,B1,3

# Molecular target: SpLsb4
# Experiment: as above
# Protocol: as §1
row,Binder,SPOT peptide array binding signal intensity
1,B1,624

# Molecular target: SpMyo1
# Experiment: as above
# Protocol: as §1
row,Binder,SPOT peptide array binding signal intensity
1,B1,1

# Molecular target: SpNbp2
# Experiment: as above
# Protocol: as §1
row,Binder,SPOT peptide array binding signal intensity
1,B1,235

# Molecular target: SpPex13
# Experiment: as above
# Protocol: as §1
row,Binder,SPOT peptide array binding signal intensity
1,B1,11

# Molecular target: SpRvs167
# Experiment: as above
# Protocol: as §1
row,Binder,SPOT peptide array binding signal intensity
1,B1,52.2

# Molecular target: SpSla1-D1-D2
# Experiment: as above
# Protocol: as §1
row,Binder,SPOT peptide array binding signal intensity
1,B1,1

# Molecular target: SpSla1-D3
# Experiment: as above
# Protocol: as §1
row,Binder,SPOT peptide array binding signal intensity
1,B1,13
